Potency and affinity values are given separately. Inconclusive results are not listed. A number with no mark means an inactive call. Active and inactive are the calls of the source.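 How the source made its calls: active means cytotoxic in every repeat run, with fitted half-maximal concentration at most twice the top tested dose; inconclusive means runs disagree, or flat partial drop, or poor curve fit; inactive means inactive in every run.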
test: embryonic kidney cell viability loss – CellTiter-Glo luminescence, dry powder, set 20, cytotoxicity control, dose response (AID 1117293); conditions: HEK293T viability, CellTiter-Glo ATP luminescence, 72 h; series mostly up to 26 µM; activity change, negative = cytotoxicity: at the top concentration

First: O=S(=O)(Nc1cc(C(F)(F)F)ccc1N1CCCCC1)c1ccc(C(F)(F)F)cc1
Second: O=S(=O)(Nc1cc(C(F)(F)F)ccc1N1CCCCC1)c1ccc(Br)cc1
The “activity change, negative = cytotoxicity” value of the first is lower: -43.1% for the first, -7.61% for the second.

Going from `COc1ccc(C(=O)Nc2cc(C)ccc2N2CCCCC2)cc1S(=O)(=O)O` to `COc1ccc(C(=O)Nc2cc(F)ccc2N2CCCCC2)cc1S(=O)(=O)O`, the “activity change, negative = cytotoxicity” value falls from -1.51% to -5.87%.

Compared with `CC(=O)N1CCN(C(=O)C2(NC(=O)Nc3ccc(C(C)C)cc3)CCCC2)CC1`, `CC(=O)N1CCN(C(=O)C2(NC(=O)Nc3ccccc3)CCCC2)CC1` is lower in “activity change, negative = cytotoxicity” value: 4.56% for the first, 4.55% for the second.

Going from `NC(=NCCc1c[nH]c2ccccc12)NS(=O)(=O)c1cc(F)ccc1F` to `O=S(=O)(Nc1cc(C(F)(F)F)ccc1N1CCCCC1)c1ccccc1`, the “activity change, negative = cytotoxicity” value rises from -14.3% to -6.45%.

Compared with `O=[N+]([O-])c1ccc(S(=O)(=O)Nc2cc(C(F)(F)F)ccc2N2CCCCC2)c([N+](=O)[O-])c1`, `O=[N+]([O-])c1cccc(S(=O)(=O)Nc2cc(C(F)(F)F)ccc2N2CCCCC2)c1` is lower in “activity change, negative = cytotoxicity” value: 1.21% for the first, -23.7% for the second.

First: COc1ccc(C(=O)O)cc1S(=O)(=O)Nc1cc(C(F)(F)F)ccc1N1CCOCC1
Second: COc1ccc(C(=O)O)cc1S(=O)(=O)Nc1cc(C(F)(F)F)ccc1N1CCN(C(C)=O)CC1
The “activity change, negative = cytotoxicity” value of the first is lower: -19.9% for the first, -2.37% for the second.

Compared with `CC(=O)N1CCN(C(=O)CNC(=O)Nc2ccc(C)cc2)CC1`, `CC(=O)N1CCN(C(=O)C2(NC(=O)Nc3ccc(C(F)(F)F)cc3)CCCCC2)CC1` is higher in “activity change, negative = cytotoxicity” value: -21.5% for the first, -10.4% for the second.

Going from `CC(=O)N1CCN(C(=O)C2(NC(=O)NCCc3ccccc3)CCCCC2)CC1` to `CC(=O)N1CCN(C(=O)C2(NC(=O)Nc3cccc(F)c3)CCCCC2)CC1`, the “activity change, negative = cytotoxicity” value rises from -9.03% to -6.5%.

First: COc1ccc(C(=O)Nc2ccccc2N2CCCCC2)cc1S(=O)(=O)O
Second: O=C(Nc1cc(C(F)(F)F)ccc1N1CCCCC1)c1ccc(S(=O)(=O)O)cc1
The “activity change, negative = cytotoxicity” value of the first is lower: -2.25% for the first, 8.17% for the second.

Going from `Cc1ccc(NC(=O)NC2(C(=O)N3CCNCC3)CCCCC2)cc1` to `COc1ccc(C(=O)O)cc1S(=O)(=O)Nc1ccc(N2CCCCC2)cc1C(F)(F)F`, the “activity change, negative = cytotoxicity” value rises from 0.421% to 4.22%.

Compared with `Cn1cnc(S(=O)(=O)Nc2cc(C(F)(F)F)ccc2N2CCCCC2)c1`, `O=S(=O)(O)c1ccc(N2N=C(c3ccccc3)CC2c2ccccc2)cc1` (centres undefined) is lower in “activity change, negative = cytotoxicity” value: 4.84% for the first, -6.63% for the second.

In the case of `CC(=O)N1CCN(C(=O)C2(NC(=O)Nc3ccccc3F)CCCCC2)CC1`, the outcome is reported as “inactive”.
With `COc1ccc(C(=O)O)cc1S(=O)(=O)Nc1cc(C(F)(F)F)ccc1N1CCCCC1` the outcome was “inactive”.
